Measurements from the supplement of paper PMC11732987, “Enantioselective OTUD7B fragment discovery through chemoproteomics screening and high-throughput optimisation” (Communications Chemistry, 2025).
A number with no mark means an inactive call.

Key:
Experiment in all cases: log2 ratio of Biotin-Ahx-Ub-VS probe labelling (fragment/DMSO); higher = less target engagement (more negative = stronger competition), active = hit call of the paper (q ≤ 0.05, log2 ratio ≤ -1)
Details in all cases: compound concentration: 200 uM; treatment time: 3 h
[1] = molecular target: T1, ALG13 (UniProt Q9NP73)
T1 sequence (whole entry): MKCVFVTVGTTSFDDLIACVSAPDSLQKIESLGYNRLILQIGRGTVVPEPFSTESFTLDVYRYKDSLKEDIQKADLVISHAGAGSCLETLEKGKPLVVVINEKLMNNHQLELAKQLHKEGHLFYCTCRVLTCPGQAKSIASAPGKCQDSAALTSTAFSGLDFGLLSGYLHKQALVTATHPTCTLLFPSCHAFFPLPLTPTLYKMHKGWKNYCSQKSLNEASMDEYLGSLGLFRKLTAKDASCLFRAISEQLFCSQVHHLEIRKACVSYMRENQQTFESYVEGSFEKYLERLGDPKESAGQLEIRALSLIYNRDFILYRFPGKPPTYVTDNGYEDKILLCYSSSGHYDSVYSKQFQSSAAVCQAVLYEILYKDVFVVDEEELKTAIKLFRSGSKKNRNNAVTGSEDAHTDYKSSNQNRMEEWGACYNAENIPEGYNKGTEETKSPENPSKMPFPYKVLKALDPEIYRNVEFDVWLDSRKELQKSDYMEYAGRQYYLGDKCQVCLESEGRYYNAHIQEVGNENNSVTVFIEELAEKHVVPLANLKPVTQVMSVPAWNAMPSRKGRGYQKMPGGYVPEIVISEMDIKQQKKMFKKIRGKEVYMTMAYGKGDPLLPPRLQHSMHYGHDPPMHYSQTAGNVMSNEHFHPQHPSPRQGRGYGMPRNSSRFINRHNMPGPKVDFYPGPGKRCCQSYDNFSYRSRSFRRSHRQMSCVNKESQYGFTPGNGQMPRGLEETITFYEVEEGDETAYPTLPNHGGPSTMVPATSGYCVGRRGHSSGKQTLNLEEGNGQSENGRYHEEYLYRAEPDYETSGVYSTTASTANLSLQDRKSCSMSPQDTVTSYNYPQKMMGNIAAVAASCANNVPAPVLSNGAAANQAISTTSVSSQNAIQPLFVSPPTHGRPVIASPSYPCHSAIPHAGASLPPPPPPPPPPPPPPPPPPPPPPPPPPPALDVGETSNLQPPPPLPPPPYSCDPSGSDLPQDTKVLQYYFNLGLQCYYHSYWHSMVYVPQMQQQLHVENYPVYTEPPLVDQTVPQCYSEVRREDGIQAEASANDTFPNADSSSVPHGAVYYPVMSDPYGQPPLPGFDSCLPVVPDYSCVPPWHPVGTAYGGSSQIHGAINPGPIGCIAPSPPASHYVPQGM
Method in brief: (§1)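 HEK293T lysate (495 µg per sample, in Tris/CHAPS/IGEPAL buffer with protease inhibitors) was treated in triplicate with fragment at 200 µM or with DMSO for 3 h. It was then treated with Biotin-Ahx-Ub-VS (0.5 µM final) for 1 h. Labelled DUBs were NeutrAvidin-enriched, digested with LysC and trypsin, and run by diaPASEF LC-MS/MS. Spectronaut label-free quantities were global-median-normalised. Values are average log2 ratios fragment/DMSO by unpaired t-test, using proteins with ≥2 unique peptides.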

[2] = molecular target: ATXN3 (UniProt P54252)
Method in brief: as §1

[3] = molecular target: T2, BAP1 (UniProt Q92560)
T2 sequence (whole entry): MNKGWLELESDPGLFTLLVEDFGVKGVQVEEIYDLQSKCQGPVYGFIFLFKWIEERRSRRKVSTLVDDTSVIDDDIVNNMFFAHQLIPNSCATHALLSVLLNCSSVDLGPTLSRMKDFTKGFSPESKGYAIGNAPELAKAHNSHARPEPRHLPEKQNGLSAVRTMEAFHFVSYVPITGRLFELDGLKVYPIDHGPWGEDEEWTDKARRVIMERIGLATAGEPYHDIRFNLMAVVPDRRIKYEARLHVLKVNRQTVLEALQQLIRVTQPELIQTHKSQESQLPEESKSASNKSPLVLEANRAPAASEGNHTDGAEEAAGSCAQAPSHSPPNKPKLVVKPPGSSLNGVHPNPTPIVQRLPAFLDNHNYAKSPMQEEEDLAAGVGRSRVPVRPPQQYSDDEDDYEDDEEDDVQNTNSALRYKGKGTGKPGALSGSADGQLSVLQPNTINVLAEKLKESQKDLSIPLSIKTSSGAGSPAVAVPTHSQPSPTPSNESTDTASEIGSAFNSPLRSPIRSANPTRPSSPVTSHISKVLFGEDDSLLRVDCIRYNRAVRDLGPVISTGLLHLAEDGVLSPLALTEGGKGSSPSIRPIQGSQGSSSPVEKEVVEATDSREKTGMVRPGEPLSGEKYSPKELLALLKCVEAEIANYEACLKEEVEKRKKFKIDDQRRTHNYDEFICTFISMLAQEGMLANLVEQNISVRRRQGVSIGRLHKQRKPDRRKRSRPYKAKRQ
Method in brief: as §1

[4] = molecular target: EIF3F (UniProt O00303)
Method in brief: as §1

[5] = molecular target: EIF3H (UniProt O15372)
Method in brief: as §1

[6] = molecular target: T3, FAM105A (UniProt Q9NUU6)
T3 sequence (whole entry): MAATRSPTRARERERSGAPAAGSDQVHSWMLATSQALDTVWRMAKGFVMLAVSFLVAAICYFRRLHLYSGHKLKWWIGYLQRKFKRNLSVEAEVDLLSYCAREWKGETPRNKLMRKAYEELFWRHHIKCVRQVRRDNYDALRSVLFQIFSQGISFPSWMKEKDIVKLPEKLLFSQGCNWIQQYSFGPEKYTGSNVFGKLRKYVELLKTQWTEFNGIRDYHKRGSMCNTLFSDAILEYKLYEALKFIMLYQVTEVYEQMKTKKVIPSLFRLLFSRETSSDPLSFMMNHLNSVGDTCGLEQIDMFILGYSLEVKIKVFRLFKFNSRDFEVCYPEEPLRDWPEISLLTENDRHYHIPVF
Method in brief: as §1

[7] = molecular target: OTUB1 (UniProt Q96FW1)
Method in brief: as §1

[8] = molecular target: T4, OTUD4 (UniProt Q01804)
T4 sequence (whole entry): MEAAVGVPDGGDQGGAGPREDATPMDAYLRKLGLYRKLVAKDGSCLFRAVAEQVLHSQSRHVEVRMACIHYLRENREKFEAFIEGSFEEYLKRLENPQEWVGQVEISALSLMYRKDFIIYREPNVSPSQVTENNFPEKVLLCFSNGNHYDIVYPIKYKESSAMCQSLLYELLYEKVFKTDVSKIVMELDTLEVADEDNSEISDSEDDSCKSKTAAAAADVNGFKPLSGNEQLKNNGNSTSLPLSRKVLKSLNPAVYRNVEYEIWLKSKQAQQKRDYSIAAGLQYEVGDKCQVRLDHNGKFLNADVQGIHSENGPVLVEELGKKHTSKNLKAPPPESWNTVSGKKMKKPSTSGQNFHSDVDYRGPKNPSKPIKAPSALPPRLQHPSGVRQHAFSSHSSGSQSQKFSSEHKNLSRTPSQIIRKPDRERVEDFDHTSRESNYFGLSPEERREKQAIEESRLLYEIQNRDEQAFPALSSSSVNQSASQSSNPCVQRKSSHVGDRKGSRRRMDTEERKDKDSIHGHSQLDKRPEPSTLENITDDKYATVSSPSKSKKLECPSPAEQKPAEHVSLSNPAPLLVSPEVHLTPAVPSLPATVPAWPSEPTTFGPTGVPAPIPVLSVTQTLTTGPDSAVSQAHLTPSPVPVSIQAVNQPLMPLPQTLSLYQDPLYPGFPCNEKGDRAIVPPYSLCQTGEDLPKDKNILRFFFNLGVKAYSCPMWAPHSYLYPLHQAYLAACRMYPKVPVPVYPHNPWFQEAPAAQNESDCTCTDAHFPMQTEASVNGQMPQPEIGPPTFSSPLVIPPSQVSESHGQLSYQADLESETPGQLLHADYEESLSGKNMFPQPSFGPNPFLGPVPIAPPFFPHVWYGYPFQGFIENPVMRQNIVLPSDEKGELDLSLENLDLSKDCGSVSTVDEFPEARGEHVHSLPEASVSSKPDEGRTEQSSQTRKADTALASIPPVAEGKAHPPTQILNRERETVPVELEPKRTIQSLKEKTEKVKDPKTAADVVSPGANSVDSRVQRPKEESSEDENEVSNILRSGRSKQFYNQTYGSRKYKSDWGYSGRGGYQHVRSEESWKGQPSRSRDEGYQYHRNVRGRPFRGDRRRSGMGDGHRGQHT
Method in brief: as §1

[9] = molecular target: T5, OTUD5 (UniProt Q96G74)
T5 sequence (whole entry): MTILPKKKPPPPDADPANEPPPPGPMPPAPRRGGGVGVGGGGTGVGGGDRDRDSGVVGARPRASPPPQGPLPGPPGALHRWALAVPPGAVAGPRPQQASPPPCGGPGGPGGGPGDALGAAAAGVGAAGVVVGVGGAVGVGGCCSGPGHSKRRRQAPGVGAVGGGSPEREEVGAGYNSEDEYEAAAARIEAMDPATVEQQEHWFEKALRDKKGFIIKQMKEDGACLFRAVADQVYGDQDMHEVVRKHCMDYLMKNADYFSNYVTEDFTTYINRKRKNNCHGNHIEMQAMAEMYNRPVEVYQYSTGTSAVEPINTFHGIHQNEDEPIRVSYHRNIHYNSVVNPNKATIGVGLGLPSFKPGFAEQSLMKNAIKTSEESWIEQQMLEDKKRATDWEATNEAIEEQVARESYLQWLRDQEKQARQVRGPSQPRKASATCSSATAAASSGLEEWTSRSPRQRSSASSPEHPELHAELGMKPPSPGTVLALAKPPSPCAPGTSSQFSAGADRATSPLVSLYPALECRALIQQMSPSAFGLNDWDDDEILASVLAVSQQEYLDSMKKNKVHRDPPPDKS
Method in brief: as §1

ATXN3, sequence (P54252 whole entry): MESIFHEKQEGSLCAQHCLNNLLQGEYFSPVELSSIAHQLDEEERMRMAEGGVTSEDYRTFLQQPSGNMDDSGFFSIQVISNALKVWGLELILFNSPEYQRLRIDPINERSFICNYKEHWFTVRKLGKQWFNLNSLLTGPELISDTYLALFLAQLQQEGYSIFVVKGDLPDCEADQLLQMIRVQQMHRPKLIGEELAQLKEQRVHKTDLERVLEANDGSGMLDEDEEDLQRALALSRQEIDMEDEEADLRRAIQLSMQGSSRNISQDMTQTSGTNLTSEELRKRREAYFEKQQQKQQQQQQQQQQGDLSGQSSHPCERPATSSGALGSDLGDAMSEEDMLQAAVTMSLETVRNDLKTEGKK
OTUB1, sequence (Q96FW1 whole entry): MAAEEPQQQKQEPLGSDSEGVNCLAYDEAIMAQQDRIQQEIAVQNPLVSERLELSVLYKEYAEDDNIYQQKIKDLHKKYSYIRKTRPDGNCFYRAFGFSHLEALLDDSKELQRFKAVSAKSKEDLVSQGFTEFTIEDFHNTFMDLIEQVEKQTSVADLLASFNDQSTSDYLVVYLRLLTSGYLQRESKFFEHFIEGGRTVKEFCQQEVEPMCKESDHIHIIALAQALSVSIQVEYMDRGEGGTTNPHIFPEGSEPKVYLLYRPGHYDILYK
EIF3H, sequence (O15372 whole entry): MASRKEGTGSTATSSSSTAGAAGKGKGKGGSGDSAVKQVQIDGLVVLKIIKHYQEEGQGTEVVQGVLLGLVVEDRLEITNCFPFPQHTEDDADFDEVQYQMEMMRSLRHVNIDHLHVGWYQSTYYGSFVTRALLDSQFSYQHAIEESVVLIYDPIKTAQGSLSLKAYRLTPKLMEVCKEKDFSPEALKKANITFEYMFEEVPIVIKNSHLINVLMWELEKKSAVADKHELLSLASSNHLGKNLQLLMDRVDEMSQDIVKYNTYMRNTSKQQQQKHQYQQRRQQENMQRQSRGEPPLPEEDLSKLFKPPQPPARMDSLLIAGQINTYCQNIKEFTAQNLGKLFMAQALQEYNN
EIF3F, sequence (O00303 whole entry): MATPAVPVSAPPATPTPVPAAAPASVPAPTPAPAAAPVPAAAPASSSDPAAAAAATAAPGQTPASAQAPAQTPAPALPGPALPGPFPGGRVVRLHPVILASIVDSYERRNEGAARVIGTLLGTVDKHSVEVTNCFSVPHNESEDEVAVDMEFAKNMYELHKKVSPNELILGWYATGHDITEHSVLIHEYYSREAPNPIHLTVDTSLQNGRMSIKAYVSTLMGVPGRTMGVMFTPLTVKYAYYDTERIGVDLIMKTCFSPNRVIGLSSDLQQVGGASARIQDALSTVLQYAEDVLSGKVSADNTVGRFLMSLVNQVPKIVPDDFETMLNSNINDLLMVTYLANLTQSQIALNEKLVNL

CC(=O)Nc1ccc(NC(=O)CCl)cc1
log2 ratio of Biotin-Ahx-Ub-VS probe labelling [1]: 0.0593 | log2 ratio of Biotin-Ahx-Ub-VS probe labelling [2]: -0.656 | log2 ratio of Biotin-Ahx-Ub-VS probe labelling [3]: -3.42 (active) | log2 ratio of Biotin-Ahx-Ub-VS probe labelling [4]: -0.081 | log2 ratio of Biotin-Ahx-Ub-VS probe labelling [5]: -0.182 | log2 ratio of Biotin-Ahx-Ub-VS probe labelling [6]: -0.285 | log2 ratio of Biotin-Ahx-Ub-VS probe labelling [7]: -0.24 | log2 ratio of Biotin-Ahx-Ub-VS probe labelling [8]: -0.296 | log2 ratio of Biotin-Ahx-Ub-VS probe labelling [9]: -0.406
